Test results as given in ChEMBL document CHEMBL3988442, “University of Dundee, Small-Polar-MMV Screening Library” (2021).
The whole screen tested about 69,000 compounds, of which about 420 (0.61%) showed an effect of 50% or more. The sample as a whole holds a higher share of strong results than the screen did.

target: T1, Histidine--tRNA ligase (Leishmania infantum) (UniProt A4I591); test: Leishmania infantum Histidine tRNA synthetase (LdHisRS); assay type: functional; design: scale not given: in the data most compounds retested in dose-response had high values; details: 30 µM
T1 sequence (whole entry): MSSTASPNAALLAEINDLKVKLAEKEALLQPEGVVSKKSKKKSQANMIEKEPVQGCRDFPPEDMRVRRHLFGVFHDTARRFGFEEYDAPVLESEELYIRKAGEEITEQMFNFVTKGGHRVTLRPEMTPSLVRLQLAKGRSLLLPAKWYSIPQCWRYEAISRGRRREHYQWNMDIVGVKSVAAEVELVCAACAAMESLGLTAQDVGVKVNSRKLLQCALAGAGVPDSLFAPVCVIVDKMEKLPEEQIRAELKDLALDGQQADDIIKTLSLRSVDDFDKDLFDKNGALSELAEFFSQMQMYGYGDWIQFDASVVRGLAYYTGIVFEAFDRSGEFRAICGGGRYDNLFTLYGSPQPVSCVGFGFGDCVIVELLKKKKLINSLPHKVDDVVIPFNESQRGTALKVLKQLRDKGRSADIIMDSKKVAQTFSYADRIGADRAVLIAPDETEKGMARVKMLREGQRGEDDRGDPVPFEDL

Row | SMILES | Percent Effect
1 | O=C(c1ncccn1)N1C[C@@H]2COC[C@]2(COc2cccnc2)C1 | 17.3%
2 | Cc1cc(=O)n(C)cc1NC(=O)CC1CCC1 | 75%
3 | Cn1cc(CNc2cnn(CCO)c2)c(-c2ccncc2)n1 | 21.9%
4 | CN(CCCN1CCCCCC1)C(=O)c1ccccc1NCC(=O)O | 50.6%
5 | O=C(NCC1CCCO1)c1nc2c(s1)CCCN2Cc1ccccc1 (stereo not given) | 45.8%
6 | COCC(=O)N1CC[C@@H]2CN(Cc3cccc(Cl)c3)S(=O)(=O)[C@@H]2CC1 | 3.77%
7 | Cc1nc([C@H]2C[C@H]3CN(C(=O)c4ccoc4C)CC[C@@H]3O2)no1 | 15.1%
8 | CN(C(=O)c1ccccn1)c1nnc(C2CCOC2)s1 (stereo not given) | 5.59%
9 | Cn1cc(NC(=O)c2cccc3cccnc23)ccc1=O | 20.5%
10 | CN(CCCOc1ccccc1Cl)C(=O)CN1C[C@@H]2CC[C@H](CC1=O)N2 | 17.7%
11 | Cc1noc(C)c1CN1CCO[C@H]2CN(C(=O)C3CCOCC3)C[C@H]21 | 7.96%
12 | Cc1ccc(N(C)[C@@H]2CC[C@@H]3CN(C(=O)CC4CCOCC4)C[C@@H]32)nn1 | 12.8%
13 | O=C(CC1CC1)N[C@@H]1CN(C(=O)c2ccsc2)C[C@@H]2CCCO[C@@H]21 | 0.901%
14 | CC(=O)Cc1c(C)nn(-c2cncc(N)c2)c1C | 64.6%
15 | O=C(O)c1c[nH]c2cc(NS(=O)(=O)c3cccc(F)c3F)ccc12 | 36.5%
16 | Cc1nc(CN2CC[C@@H]3O[C@@H](C(=O)N4CCOCC4)C[C@@H]32)cs1 | 17.4%
17 | O=C(C1=NN(Cc2ccccc2)c2ccccc2S1(=O)=O)N1CCCC1 | 53.9%
18 | CCC(=O)Nc1cc(Br)cnc1OCC(F)(F)F | 14%
19 | NC(=O)c1ccc(N2CCCCC2)c(NC(=O)c2ccc(F)cc2Cl)c1 | 65.6%
20 | Cc1ncc(CN(C)C2CCCN(c3cccnn3)C2)s1 (stereo not given) | 6.74%
21 | COc1ccc(-c2nc(CCNc3nnc(C)c(C)c3C#N)co2)cc1 | 57.1%
22 | Cc1nccn1-c1nccnc1C1CCCN(C2CCCC2)C1 (stereo not given) | -4.2%
23 | CC(C)CNC(=O)N1C[C@H]2C[C@H](C(=O)NCc3ccccc3)[C@@H](C1)O2 | 14.6%
24 | CN1[C@@H](C(=O)NCC2CC2)C[C@@H]2CN(Cc3ccco3)C[C@@H]21 | 17.1%
25 | Cc1noc(C)c1CC(=O)N1CCC(Nc2cccnn2)CC1 | 12.5%
26 | CCCN1C[C@H]2CC[C@@H]1CN(c1nnc(C(C)C)s1)C2 | -42.9%
27 | CN(C)C(=O)CO[C@H]1CN(Cc2nccs2)[C@@H]2COC[C@H]12 | 9.91%
28 | CN(CCCOc1ccccc1Cl)C(=O)CN1C(=O)CCNC1=O | 14.2%

Row | SMILES | Percent Effect
29 | CCC(C)NS(=O)(=O)c1ccc(/C=C\c2onc(C)c2NC(C)=O)cc1 (stereo not given) | 5.48%
30 | CN(C)C(=O)N1C[C@@H](C(=O)NCc2ccco2)C[C@H]2OCC[C@H]21 | 0%
31 | COc1ccc(NC(C)=O)c(N2CCN(C(C)=O)CC2)n1 | 17.3%
32 | CN1C(=O)[C@H]2CC[C@@H]1CN(c1ncnc3ccsc13)C2 | 19.8%
33 | Cc1ccccc1CN1C[C@@H]2COC[C@]2(CNC(=O)C2CCC2)C1 | 13.9%
34 | CC(C)CN1C[C@@H]2C(=O)NC3(CCN(C(=O)c4cccnc4)CC3)[C@@H]2C1 | 23.3%
35 | CCC(=O)Nc1ccc2c(c1)C1(CCOCC1)CN2CCF | 22.5%
36 | Nc1nccc(C2CN(Cc3ccc(-c4ccccc4C(=O)O)o3)C2)n1 | 54.9%
37 | CN1[C@H](CN2CCCC2)C[C@@H]2CN(C(=O)c3ccsc3)CC[C@@H]21 | 0.917%
38 | O=C(NCc1ccco1)[C@H]1CC[C@@H]2[C@@H](CCN2Cc2cccnc2)O1 | 23.3%
39 | Cc1nnc(NCc2cccnc2N(C)C)c(C#N)c1C | 15.4%
40 | O=C(NC[C@H]1CC[C@H](c2nnc(-c3cccnc3)o2)CC1)C1CC1 | -19.9%
41 | O=C(NC1CC1)[C@H]1COC[C@H]2CN(c3ncc(F)cn3)C[C@H]21 | 12%
42 | Cn1ccnc1CN1CCN(Cc2ccccc2)[C@@H]2CS(=O)(=O)C[C@@H]21 | 5.59%
43 | NC(=O)N1C[C@H](NC(=O)c2cscn2)[C@@H]2OCCC[C@@H]21 | 13.6%
44 | CN(C)C(=O)N1CC2(CCOCC2)c2cc(NS(=O)(=O)C3CC3)ccc21 | 15.4%
45 | CCN1C(=O)C(C#N)=C(C)/C(=C/C2=Cc3ccccc3OC2)C1=O | 86.8%
46 | N#Cc1ccc(N2CCC3(CC2)CC(OCc2cccnc2)CO3)cc1 (stereo not given) | 33.3%
47 | Cc1ccc(-c2nc(CN3CCc4nn(C)c(=O)cc4C3)no2)cc1 | 52.4%
48 | c1ccc2c(c1)CCN(c1nc(-c3ccncc3)nc3c1CCNC3)C2 | 101%
49 | CN(C)c1nc2c(c(N3CCc4ccccc4C3)n1)CCNC2 | 58.6%
50 | CN1CCCN(C(=O)c2nc3c(s2)CCCN3CC2CC2)CC1 | 48%
51 | NCC1Cc2cc(-c3nccc(N4CCC(O)CC4)n3)cc(Cl)c2O1 (stereo not given) | 60%
52 | Cc1nc(CO[C@H]2CN(Cc3cccs3)[C@@H]3COC[C@H]23)cs1 | 8.06%
53 | CC(C)n1nc2c(cc1=O)CN(c1ncnc3sccc13)CC2 | 38.7%
54 | Cc1nc(COC[C@@H]2CC[C@H]3[C@H](CCN3C(=O)C3CC3)O2)cs1 | 14.7%
55 | COC[C@]12COC[C@H]1CN(Cc1cc(OC)cc(OC)c1)C2 | 4.51%
